Unmarked numbers belong to inactive results. How the calls were made is not given here.
Target: Pantothenate synthetase (Mycobacterium tuberculosis (strain ATCC 25618 / H37Rv)) (UniProt P9WIL5)
Test: Recombinant Mtb pantothenate synthetase (PanC) inhibitors, coupled enzyme, confirmatory (AID 375);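 further: 0% = full reaction with vehicle and 100% = no enzyme background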
Conditions: coupled enzyme assay; at 10 µM, active compounds read high

Pantothenate synthetase (Mycobacterium tuberculosis (strain ATCC 25618 / H37Rv)), sequence (P9WIL5 whole entry, looked up): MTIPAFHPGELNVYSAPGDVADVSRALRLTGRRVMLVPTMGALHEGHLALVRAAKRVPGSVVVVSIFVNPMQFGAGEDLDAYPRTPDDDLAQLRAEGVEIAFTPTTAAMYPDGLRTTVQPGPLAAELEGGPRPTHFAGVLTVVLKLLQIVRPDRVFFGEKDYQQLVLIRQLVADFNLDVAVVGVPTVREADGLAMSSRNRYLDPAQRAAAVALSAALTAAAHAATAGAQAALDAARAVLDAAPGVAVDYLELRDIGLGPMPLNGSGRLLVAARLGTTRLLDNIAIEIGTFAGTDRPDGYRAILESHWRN

SMILES	inhibition
Cc1ccc(-c2nc3cc(NC(=O)C(C)C)ccc3o2)cc1C	0%
COC(=O)CCC(=O)CN	0%
O=C(CSc1nccn1Cc1ccccc1)Nc1nccs1	0%
c1ccc(-c2nc3cnccn3c2Nc2ccc3c(c2)OCCO3)cc1	0%
Cc1ccc(OCc2nnc(SCC(=O)N3CCOCC3)n2C)cc1	0%
CSc1cccc(NC(=O)C2CCN(S(=O)(=O)c3ccc(F)cc3)CC2)c1	0%
COc1ccc(-c2nc(SC)n(S(=O)(=O)c3ccccc3)n2)cc1	0%
COc1ccc(C)cc1NCc1cccc(OC)c1OC	0%
CCCOC(=O)/C(C(N)=NCc1ccccc1)=C(\O)OCCC	0%
COc1ccccc1CN1CC(C(=O)N2CCN(c3ccc(F)cc3)CC2)CC1=O (stereo not drawn)	0%
COc1ccc(Cn2nnnc2C(c2ccccc2OC)N2CCC(C(N)=O)CC2)cc1 (stereo not drawn)	0%
O=C(C1CCCO1)N1CCN(Cc2nc3ccccc3c(=O)[nH]2)CC1 (stereo not drawn)	0%
CN(C)CCCNC(=O)c1ccc(CN(c2ccccc2)S(C)(=O)=O)cc1	0%
CCOc1ccc2[nH]c(=O)c(CN(CCOC)C(=O)N3CCOCC3)cc2c1	8%
CCCN(CCC)S(=O)(=O)c1ccc(NS(C)(=O)=O)cc1	0%
COC(=O)C(C)Sc1nc2c(c(=O)n1-c1ccccc1)SCC2 (stereo not drawn)	0%
COC(=O)C1(C)NC(c2cccs2)C2C(=O)N(c3ccccc3F)C(=O)C21 (stereo not drawn)	0%
CC1CCc2nn(CC(=O)NCCN3CCOCC3)cc2C1 (stereo not drawn)	0%
O=C(CN1CCCC1)Nc1ccc(NC(=O)Nc2ccccc2)cc1	0%
COc1ccc(CC(=O)OCn2nnc3ccccc3c2=O)cc1	4%
Cc1ccc(N2CC(C(=O)Nc3ccc4c(c3)OCO4)CC2=O)cc1 (stereo not drawn)	6%
COC(=O)c1cccc(NC(=O)CSc2nnc(COc3ccccc3)n2C)c1	0%
CCN(CC)CCNC(=O)c1ccc(N)cc1	0%
